# Records with an inconclusive call do not appear. Activity calls are given as the source filed them.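 How the source made its calls, unless noted: active means normalized viability below 100% at a tested concentration; inactive means the rest.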
# What was measured:
# [1] = viability loss in pontine glioma line – cell-based, SU-DIPG-XVII, MIPE5.0, CellTiter-Glo, qHTS, dose response (AID 1347060; cut-off not given, nearly all actives have AC50 up to about 26 µM); conditions: CellTiter-Glo ATP luminescence
# [2] = viability loss in pontine glioma line – cell-based, JHH-DIPG-1, MIPE4.0, CellTiter-Glo, qHTS, dose response (AID 1347062; cut-off not given, nearly all actives have AC50 up to about 27 µM); conditions: JHH-DIPG-1 viability, CellTiter-Glo ATP luminescence
# [3] = viability loss in pontine glioma line – cell-based, SU-DIPG-IV, MIPE4.0, CellTiter-Glo, qHTS, dose response (AID 1347063; cut-off not given, nearly all actives have AC50 up to about 30 µM;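 further: compound exposure lasted 48 hours before the viability readout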); conditions: CellTiter-Glo ATP luminescence
# [4] = growth inhibition of DIPG cells – cell-based, MIPE4.0 library, CellTiter-Glo luminescence, qHTS (AID 1347066; cut-off not given, nearly all actives have AC50 up to about 30 µM;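 further: cells exposed to compound for 48 hours before readout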); conditions: SU-DIPG-VI viability, CellTiter-Glo ATP luminescence
# [5] = JHH-DIPG-1 glioma cell viability, MIPE5.0 library, CellTiter-Glo luminescence, qHTS (AID 1347067; cut-off not given, nearly all actives have AC50 up to about 26 µM;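 further: cells exposed to compound for 48 hours before readout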); conditions: JHH-DIPG-1 glioma viability, CellTiter-Glo ATP luminescence
# [6] = viability loss with induced miR-34 in A549 – imaging, A549 dox-inducible miR-34, nuclei and caspase counts, primary screen (AID 1347080;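 active means compounds whose cell count with miR-34 switched on is under 0.7 times the count with it off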); conditions: A549 miR-34 inducible, Hoechst nuclei count, 48 h
# [7] = compounds altering HSF1 focus formation in cells – imaging, Selleck Cancer Library (AID 1347162; in the data active means plate-normalised HSF1 focus index below about 0.46); conditions: human cells, HSF1 nuclear foci imaging, at 10 µM; SSMD: measured here: HSF1 foci SSMD mean; cell count: measured here: cell number; plate-normalised HSF1 focus index: stronger effect = lower value
# [8] = MELAS cybrid and Rieske KO viability enhancers – cell-based, MELAS cybrids, Rieske KO mouse fibroblasts, CellTiter-Glo, primary screen (AID 1508586;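 active means mean z-score across replicates of 1.96 or higher in either the MELAS or the Rieske mutant cell line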;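 further: z relative to plate mean and SD of compound and empty wells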); conditions: low glucose
# [9] = drug combination growth inhibition, ovarian cancer – cell-based, oncology-focused library, rucaparib conditional, profiling panel (AID 1508598); conditions: patient-derived ovarian cancer cells, CellTiter-Glo viability, 144 h, stronger effect = lower value
# [10] = growth inhibition, single agent or in combination, cell-based, chromothripsis tumors, cisplatin or BGB combos (AID 1671449; in the data active means inhibition above about 80%;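 further: cells exposed for 96 hours; 0% = vehicle DMSO and 100% = killing by high DMSO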); conditions: LFS_MB_P medulloblastoma cells
# [11] = growth inhibition, single agent and combos, cell-based, chromothripsis tumors, cisplatin or BGB combos (AID 1671450; in the data active means inhibition above about 80%;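 further: cells exposed to compound for four days; 0% = vehicle DMSO and 100% = cell killing by high DMSO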); conditions: HDN33 neuroblastoma cells, stronger effect = higher value
# [12] = growth inhibition, single agents and combos, ICB984, cell-based, cisplatin or BGB combos, synergistic combos for chromothripsis tumors (AID 1671451; call rule not given here;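 further: cells exposed for 96 hours before readout; 0% = vehicle DMSO and 100% = killing by high DMSO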); conditions: ICB984 medulloblastoma cells, drug combinations, stronger effect = higher value
# [13] = growth inhibition, single agents and combos, HTB85, cell-based, BGB or cisplatin IC20 combos, synergistic combos for chromothripsis tumors (AID 1671453; in the data active means inhibition above about 80%;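 further: cells exposed for 96 hours before readout; 0% = vehicle DMSO and 100% = high DMSO killing control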); conditions: HTB85 osteosarcoma cells, drug combinations, stronger effect = higher value
# [14] = growth inhibition, MDA-MB-436, cell-based, BGB or cisplatin combos, synergistic combos for chromothripsis tumors (AID 1671458; call rule not given here;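 further: cells exposed for 96 hours; 0% = vehicle DMSO and 100% = killing by high DMSO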); conditions: MDA-MB-436 breast carcinoma growth inhibition, drug combinations, stronger effect = higher value
# [15] = BT084 cell growth, single and combined drugs, ICGC_MB145, cisplatin and BGB IC40 combos (AID 1671461; in the data active means inhibition above about 80%;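 further: cells exposed to drugs for 96 hours; 0% = vehicle DMSO and 100% = high DMSO full killing control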); conditions: BT084 medulloblastoma cells, drug combinations, stronger effect = higher value
# [16] = RCMB18 cell growth, single agent and combined, cisplatin and BGB IC40 combos (AID 1671462; in the data active means inhibition above about 80%;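 further: cells exposed to compound for four days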); conditions: RCMB18 medulloblastoma cells, stronger effect = higher value
# [17] = CRL1545 cell growth, single agent and combined, cisplatin and BGB IC20 combos (AID 1671464; in the data active means inhibition above about 80%;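 further: cells exposed to compound for 96 hours before readout; 0% = vehicle DMSO and 100% = high DMSO killing control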); conditions: CRL1545 osteosarcoma cells, stronger effect = higher value
# [18] = measured here: with BGB IC20 combination, at 0.5 µM
# [19] = measured here: with cisplatin IC20 combination, at 0.5 µM
smiles,measurement,setting,value
O=C(O)[C@H](Cc1c[nH]c2ccccc12)N1C(=O)c2ccccc2C1=O,outcome,[1],inactive
same,outcome,[2],inactive
same,outcome,[3],inactive
same,outcome,[4],inactive
same,outcome,[5],inactive
same,fold change,"[6]; stronger effect = lower value, cell number ratio, induced over uninduced",0.96 (inactive)
same,fold change,[6]; measured here: relative caspase fold change +Dox/-Dox,0.441
same,cell count,"[6]; measured here: total cells with miR-34 induction, stronger effect = lower value",7740
same,cell count,[6]; measured here: total cells without miR-34 induction,8070
same,SSMD,[7],2.52
same,cell count,[7],7570
same,plate-normalised HSF1 focus index,[7],1.16 (inactive)
same,z-score,"[8]; MELAS cybrid survival, CellTiter-Glo 48 h, stronger effect = higher value",-0.375 (inactive)
same,z-score,"[8]; Rieske KO mouse fibroblast survival, CellTiter-Glo 72 h",-0.075
same,viability,"[9]; at 0.000305 µM, OCI-C5x cells, with rucaparib 10 µM, 100% = cells with rucaparib alone",113% (inactive)
same,viability,"[9]; at 0.000305 µM, OCI-C5x cells, without rucaparib",103% (inactive)
same,viability,"[9]; at 0.000305 µM, OCI-P5x cells, with rucaparib 20 µM, 100% = cells with rucaparib alone",84.4% (active)
same,viability,"[9]; at 0.000305 µM, OCI-P5x cells, without rucaparib",85.2% (active)
same,viability,"[9]; at 0.00122 µM, OCI-C5x cells, with rucaparib 10 µM, 100% = cells with rucaparib alone",126% (inactive)
same,viability,"[9]; at 0.00122 µM, OCI-C5x cells, without rucaparib",108% (inactive)
same,viability,"[9]; at 0.00122 µM, OCI-P5x cells, with rucaparib 20 µM, 100% = cells with rucaparib alone",92% (active)
same,viability,"[9]; at 0.00122 µM, OCI-P5x cells, without rucaparib",93.9% (active)
same,viability,"[9]; at 0.00488 µM, OCI-C5x cells, with rucaparib 10 µM, 100% = cells with rucaparib alone",118% (inactive)
same,viability,"[9]; at 0.00488 µM, OCI-C5x cells, without rucaparib",117% (inactive)
same,viability,"[9]; at 0.00488 µM, OCI-P5x cells, with rucaparib 20 µM, 100% = cells with rucaparib alone",89.2% (active)
same,viability,"[9]; at 0.00488 µM, OCI-P5x cells, without rucaparib",93.1% (active)
same,viability,"[9]; at 0.0195 µM, OCI-C5x cells, with rucaparib 10 µM, 100% = cells with rucaparib alone",116% (inactive)
same,viability,"[9]; at 0.0195 µM, OCI-C5x cells, without rucaparib",115% (inactive)
same,viability,"[9]; at 0.0195 µM, OCI-P5x cells, with rucaparib 20 µM, 100% = cells with rucaparib alone",91% (active)
same,viability,"[9]; at 0.0195 µM, OCI-P5x cells, without rucaparib",97.2% (active)
same,viability,"[9]; at 0.0781 µM, OCI-C5x cells, with rucaparib 10 µM, 100% = cells with rucaparib alone",109% (inactive)
same,viability,"[9]; at 0.0781 µM, OCI-C5x cells, without rucaparib",117% (inactive)
same,viability,"[9]; at 0.0781 µM, OCI-P5x cells, with rucaparib 20 µM, 100% = cells with rucaparib alone",87.1% (active)
same,viability,"[9]; at 0.0781 µM, OCI-P5x cells, without rucaparib",98.7% (active)
same,viability,"[9]; at 0.313 µM, OCI-C5x cells, with rucaparib 10 µM, 100% = cells with rucaparib alone",115% (inactive)
same,viability,"[9]; at 0.313 µM, OCI-C5x cells, without rucaparib",119% (inactive)
same,viability,"[9]; at 0.313 µM, OCI-P5x cells, with rucaparib 20 µM, 100% = cells with rucaparib alone",63.7% (active)
same,viability,"[9]; at 0.313 µM, OCI-P5x cells, without rucaparib",54.2% (active)
same,viability,"[9]; at 1.25 µM, OCI-C5x cells, with rucaparib 10 µM, 100% = cells with rucaparib alone",110% (inactive)
same,viability,"[9]; at 1.25 µM, OCI-C5x cells, without rucaparib",116% (inactive)
same,viability,"[9]; at 1.25 µM, OCI-P5x cells, with rucaparib 20 µM, 100% = cells with rucaparib alone",91.1% (active)
same,viability,"[9]; at 1.25 µM, OCI-P5x cells, without rucaparib",105% (inactive)
same,viability,"[9]; at 5 µM, OCI-C5x cells, with rucaparib 10 µM, 100% = cells with rucaparib alone",114% (inactive)
same,viability,"[9]; at 5 µM, OCI-C5x cells, without rucaparib",124% (inactive)
same,viability,"[9]; at 5 µM, OCI-P5x cells, with rucaparib 20 µM, 100% = cells with rucaparib alone",87.9% (active)
same,viability,"[9]; at 5 µM, OCI-P5x cells, without rucaparib",107% (inactive)
same,inhibition,"[10]; at 0.5 µM, stronger effect = higher value",-11.4% (inactive)
same,inhibition,"[10]; measured here: combination with BGB IC20, at 0.005 µM",-13.3%
same,inhibition,"[10]; measured here: combination with BGB IC40, at 0.005 µM",-16.5%
same,inhibition,"[10]; measured here: combination with BGB IC40, at 0.05 µM",-16.7%
same,inhibition,"[10]; measured here: combination with cisplatin, at 0.5 µM, stronger effect = higher value",-21.3%
same,inhibition,"[10]; measured here: combination with cisplatin, at 5 µM, stronger effect = higher value",-30.6%
same,inhibition,"[11]; BGB combo, at 5 µM",-27.5%
same,inhibition,[11]; at 0.5 µM,-36.3% (inactive)
same,inhibition,"[11]; cisplatin combo, at 5 µM",-28.6%
same,inhibition,[11]; [18],-35.8%
same,inhibition,[11]; [19],-38.5%
same,inhibition,"[11]; single agent, at 5 µM",-17%
same,inhibition,"[12]; BGB IC20 combo, at 0.005 µM",2.36%
same,inhibition,"[12]; BGB IC40 combo, at 0.005 µM",-26.6%
same,inhibition,"[12]; BGB IC40 combo, at 0.05 µM",4.66%
same,inhibition,[12]; at 0.5 µM,-28.2% (inactive)
same,inhibition,"[12]; cisplatin combo, at 0.05 µM",1.23%
same,inhibition,"[12]; cisplatin combo, at 0.5 µM",-24.8%
same,inhibition,"[12]; cisplatin combo, at 5 µM",-12.9%
same,inhibition,"[12]; measured here: 5 uM single agent, at 5 µM",3.99%
same,inhibition,[13]; at 0.5 µM,-21.8% (inactive)
same,inhibition,"[13]; measured here: with BGB IC20, at 0.5 µM",-19.3%
same,inhibition,"[13]; measured here: with BGB IC20, at 5 µM",-13.7%
same,inhibition,"[13]; measured here: with cisplatin IC20, at 0.5 µM",-26.1%
same,inhibition,"[13]; measured here: with cisplatin IC20, at 5 µM",-16.9%
same,inhibition,"[13]; single agent, at 5 µM",-18.1%
same,inhibition,[14]; at 0.5 µM,-15.2% (inactive)
same,inhibition,"[14]; measured here: BGB combination, at 0.5 µM",-12%
same,inhibition,"[14]; measured here: BGB combination, at 5 µM",-8.16%
same,inhibition,"[14]; measured here: cisplatin combination, at 0.5 µM",-19.2%
same,inhibition,"[14]; measured here: cisplatin combination, at 5 µM",-7.27%
same,inhibition,[15]; at 0.5 µM,-10.1% (inactive)
same,inhibition,"[15]; cisplatin combination, at 0.5 µM",-26.2%
same,inhibition,"[15]; cisplatin combination, at 5 µM",-3.75%
same,inhibition,"[15]; measured here: BGB IC40 combination 0.05 uM, at 0.05 µM",-4.25%
same,inhibition,"[15]; single agent, at 5 µM",-4.64%
same,inhibition,[16]; at 0.5 µM,-10.5% (inactive)
same,inhibition,"[16]; cisplatin combo, at 5 µM",-5.73%
same,inhibition,"[16]; measured here: BGB IC40 combination, at 0.05 µM",-15.4%
same,inhibition,"[16]; measured here: combination with cisplatin, at 0.5 µM",-22.8%
same,inhibition,"[16]; single agent, at 5 µM",-14.1%
same,inhibition,[17]; at 0.5 µM,-39.1% (inactive)
same,inhibition,[17]; [18],-34.3%
same,inhibition,[17]; [19],-43.9%
same,inhibition,"[17]; single agent, at 0.05 µM",-29.1%
same,inhibition,"[17]; single agent, at 5 µM",-40.2%
